Results published in the supplement of paper PMC6555819.

Test system: VDR:RXRa (NR concentration 270 nM, RXRa partner concentration 90 nM)
Test: PBM binding z-score (relative to random genomic background probes); higher = stronger binding; sequences stand for … in GC…GCGATTGACAGCGTAGAATGAAGG
Protocol: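 Protein-binding microarray (Agilent 4x180K custom design, double-stranded 60-nt probes: 5' GC cap, 34-nt variable region, 24-nt constant primer region; full probe sequence given). Purified or IVT nuclear receptor:RXRα heterodimers (3:1 NR:RXRα, mostly 270:90 nM) or homodimers were incubated for 1 h in PBS with 2% milk and no ligand, then detected with Alexa488 antibodies. Fluorescence from o1-orientation probes (~5 replicates averaged) was converted to z-scores against 500 random hg19 background probes. Variable regions are seed direct-repeat (DR0–DR5) sites, all their single-nucleotide variants and half-site ablations.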

Going from ACTAGTTGTTCAGCTGAGGTCACACACAATTCGG to ATATGTAGGTTAGCGTCATTCAGAAAGTAGGGAA, the PBM binding z-score falls from 4.06 to 0.0435.

Going from CGTCAAAGTTCAAGGCAACGTAACAGAAAGCAGC to TTACCAAGGTGAAGGTCGTGGATCCCTCTGTAGA, the PBM binding z-score falls from 3.3 to 1.28.

Compared with CATACAGGGTCATCTAGGCCAGAGTAGGGACGGC, CCTCGGAGGACAACCGGAGGTCAGAGCTGCCAGA is lower in PBM binding z-score: 5.26 for the first, 1.9 for the second.

First: ATCGAAAGGTCGAAGGTGAGTACACCCACCCGAA
Second: CGAACTGGGTCAAAGGACAGTGAAAGGCGACGTA
The PBM binding z-score of the first is higher: 3.97 for the first, 1.39 for the second.

Compared with CGAACTAGGTAAAAGGACAGTGAAAGGCGACGTA, CGTCCAAGGTCATAGGAGGTCATTGAAGACAGAT is higher in PBM binding z-score: -0.189 for the first, 7.27 for the second.

Compared with CAAACTAGGTCAAAGGTCAAGGTCGAGCCAACCA, CTATGTAAGTTAAGGGGGTCATTCAGTTTGAAAG is lower in PBM binding z-score: 6.86 for the first, 6.67 for the second.

Compared with GCTGCTAGGTCAGGTTGGTCAACTAACGGGTACG, CGAACTAGGTCAGAGGACAGTGAAAGGCGACGTA is lower in PBM binding z-score: 0.9 for the first, 0.161 for the second.

Going from CAAACTAGGTCAAAGGTCAAAGACGAGCCAACCA to TAGCCTAGGCCATGGGCCAGTATACCACGCGAAC, the PBM binding z-score falls from 6.69 to -0.852.

Compared with CGTCCAAGGTCATAAGAGGTCAGTGAAGACAGAT, TCTCGGAGGACACGAAAGGTGAGAGCTCGACATC is lower in PBM binding z-score: 6.96 for the first, 0.263 for the second.

Going from ATATGTAGGTTAGCTGGAGTCATTCAGACTAGGC to TCGAATAGGTTACGGGGGCATTCAGGGATGAAGA, the PBM binding z-score rises from 0.533 to 4.6.

Going from CGAACTAGGTAACCAGGACAGTGAAGAGGTTGGA to ATCGAAAGGTCGAAGGTGAGTCTACCCACCCGAA, the PBM binding z-score rises from -0.0408 to 3.08.

First: CTATGTAGGTTAAGGGCGTCATTCAGTTTGAAAG
Second: CGAACTAGGTCAAAGGACAGGGAAAGGCGACGTA
The PBM binding z-score of the first is lower: 0.981 for the first, 1.27 for the second.

Going from CGTCTAAGTTCAAGGTAACGTAACAGAAAGCAGC to ATCGAAAGGTCGAAGGTGACTATACCCACCCGAA, the PBM binding z-score falls from 3.43 to 2.9.

Going from GCTAGTTGGTCAGTAAATGGTCACACACCGGTCG to CCTAGTTGGTCAAGGTAACACACGCTATAGGTAC, the PBM binding z-score rises from -0.166 to 0.707.

Going from TCGAGTAGGTTACGGGGGCATTCATGGATGAAGA to CGATGTAGGTTAAGGGGGTCATTCAGTTTGAAAG, the PBM binding z-score rises from 3.71 to 7.68.

Compared with CCGAGCAGGTTACGAGGGGGCATTCAGTGCGAAT, CGTCCAAGGTCAAGGGCAGTGAAAGAGACTCGAA is lower in PBM binding z-score: 5.27 for the first, 3.68 for the second.

First: ATATCTAGGTAAAAGTTCAGTGAATCCCGAGGAT
Second: TTACAAAGGTGAAAGGTCGTTGATGCACGCCTTG
The PBM binding z-score of the first is lower: 1.59 for the first, 4.35 for the second.

Going from CTCGAAAGGTGGTGCTCAGGTGAGTATACCAAAC to TCGAGAAGGTTACGGGGGCATTCAGGGATGAAGA, the PBM binding z-score rises from -0.508 to 4.82.

First: CAACCTAGGTCACGAAAGGTCAAAGTCGAATGAC
Second: CCGAGTAGGTTACGAGGGGGCAGTCAGTGCGAAT
The PBM binding z-score of the first is higher: 7.15 for the first, 3.95 for the second.

First: ATATGTAGGTTAGGGTCATGCAGAAAGTAGGGAA
Second: ATATGTGGGTTAGGGTCATTCAGAAAGTAGGGAA
The PBM binding z-score of the first is lower: 4.36 for the first, 4.97 for the second.
